The values that follow come from PubChem BioAssay AID1159580 (chemical genetic matrix, 2015).

The structures appear in SMILES notation. The whole screen tested about 5,500 compounds, of which about 2,000 (36%) were called active. Roughly 18% stayed inconclusive and do not appear here. This is one part of the list. Values without a mark were called inactive. Cut-off read from the data, not from the text of the source: active = normalized growth mostly below about 0.91 (no sharp cut-off); inconclusive = no clear call, values can overlap the other calls; inactive = mostly above about 0.92.

This test in a line: chemical genetic growth profiling, strain panel (AID 1159580).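 Note: tested at 20 µM; growth read once vehicle control cultures reached saturation at 30 °C; 1 = growth at the plate median or of vehicle wells; lower values mean less growth of the strain.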 The following applies: growth OD.
The mark [1] stands for this setting: S. cerevisiae deletion strains, locus YAL013W, strain DEP1, active compounds read low.
Where [2] appears, read: S. cerevisiae deletion strains, locus YDR150W, strain NUM1, active compounds read low.
The mark [3] stands for this setting: S. cerevisiae deletion strains, locus YGR229C, strain SMI1, active compounds read low.
[4] abbreviates: S. cerevisiae deletion strains, locus YJR075W, strain HOC1, active compounds read low.
Where [5] appears, read: S. cerevisiae deletion strains, locus YMR263W, strain SAP30, active compounds read low.
Where [6] appears, read: S. cerevisiae deletion strains, locus YPL241C, strain CIN2, active compounds read low.
[7] abbreviates: S. cerevisiae deletion strains, locus YBR229C, strain ROT2, active compounds read low.
Setting [8] is: S. cerevisiae deletion strains, locus YDL101C, strain DUN1, active compounds read low.
Setting [9] is: S. cerevisiae deletion strains, locus YEL061C, strain CIN8, active compounds read low.
[10] abbreviates: S. cerevisiae deletion strains, locus YGR078C, strain PAC10, active compounds read low.
The mark [11] stands for this setting: S. cerevisiae deletion strains, locus YHR030C, strain SLT2, active compounds read low.
[12] abbreviates: S. cerevisiae deletion strains, locus YHR087W, strain rtc3, active compounds read low.
[13] abbreviates: S. cerevisiae deletion strains, locus YJR043C, strain POL32, active compounds read low.
[14] abbreviates: S. cerevisiae deletion strains, locus YLR039C, strain RIC1, active compounds read low.
[15] abbreviates: S. cerevisiae deletion strains, locus YLR058C, strain SHM2 (second series), active compounds read low.
[16] abbreviates: S. cerevisiae deletion strains, locus YLR085C, strain ARP6, active compounds read low.
Setting [17] is: S. cerevisiae deletion strains, locus YLR262C, strain YPT6, active compounds read low.
Setting [18] is: S. cerevisiae deletion strains, locus YML094W, strain GIM5, active compounds read low.
Where [19] appears, read: S. cerevisiae deletion strains, locus YMR219W, strain ESC1, active compounds read low.
Where [20] appears, read: S. cerevisiae deletion strains, locus YNL128W, strain TEP1, active compounds read low.
The mark [21] stands for this setting: S. cerevisiae deletion strains, locus YNL153C, strain GIM3, active compounds read low.
[22] abbreviates: S. cerevisiae deletion strains, locus YNL298W, strain CLA4 (second series), active compounds read low.
Setting [23] is: S. cerevisiae deletion strains, locus YNL322C, strain KRE1, active compounds read low.
[24] abbreviates: S. cerevisiae deletion strains, locus YNR030W, strain Alg12, active compounds read low.
[25] abbreviates: S. cerevisiae deletion strains, locus YPL055C, strain LGE1, active compounds read low.
Setting [26] is: S. cerevisiae deletion strains, locus YPR135W, strain CTF4, active compounds read low.
Setting [27] is: S. cerevisiae strains, strain wild type, active compounds read low.

Regarding `NCCS(=O)O`, the normalized growth is, setting by setting: under setting [1], 1.01; (S. cerevisiae deletion strains, locus YAL040C, strain CLN3, active compounds read low) 0.998; (S. cerevisiae deletion strains, locus YCL061C, strain MRC1 (second series), active compounds read low) 1.01; under setting [2], 1; (S. cerevisiae deletion strains, locus YDR363W, strain ESC2, active compounds read low) 1.02; (S. cerevisiae deletion strains, locus YER002W, strain NOP16, active compounds read low) 1. For the same compound, the normalized growth under setting [3] is 1; the normalized growth under setting [4] was 1.01; the normalized growth under setting [5] was 1.01; the normalized growth (S. cerevisiae deletion strains, locus YMR307W, strain GAS1, active compounds read low) is 1.01; the normalized growth (S. cerevisiae deletion strains, locus YNL175C, strain NOP13, active compounds read low) is 1; the normalized growth (S. cerevisiae deletion strains, locus YNL197C, strain WHI3, active compounds read low) is 1. The normalized growth is 0.991 (S. cerevisiae deletion strains, locus YNL224C, strain SQS1, active compounds read low); 1.03 (S. cerevisiae deletion strains, locus YOR083W, strain WHI5 (second series), active compounds read low); 1 under setting [6].
For `CC(=O)c1ccccc1OC(=O)c1c(-c2c(Cl)cccc2Cl)noc1C`, the normalized growth under setting [1] is 0.996; the normalized growth under setting [7] was 0.994; the normalized growth (S. cerevisiae deletion strains, locus YCL061C, strain MRC1, active compounds read low) was 0.996; the normalized growth under setting [8] was 1.02; the normalized growth under setting [2] was 0.882; the normalized growth under setting [9] was 1.01. Moreover, the normalized growth is, setting by setting: under setting [10], 1.01; under setting [3], 0.998; under setting [11], 0.834; under setting [12], 0.988; under setting [13], 0.984; under setting [4], 1.01. The normalized growth by setting is: (S. cerevisiae deletion strains, locus YKL190W, strain CNB1, active compounds read low) 0.995; under setting [14], 0.923; under setting [15], 1; under setting [16], 0.985; under setting [17], 0.935; under setting [18], 1.04. For the same compound, the normalized growth is, setting by setting: under setting [19], 1; under setting [5], 0.991; under setting [20], 1; under setting [21], 1; under setting [22], 1.02; under setting [23], 1.01. For the same compound, the normalized growth by setting is: under setting [24], 1; under setting [25], 1.02; under setting [6], 0.996; under setting [26], 1.12; under setting [27], 1.01.
In the case of `Cc1onc(-c2ccccc2)c1C(=O)On1c(-c2ccccc2)nc2ccccc2c1=O`, the normalized growth under setting [1] was 0.963; the normalized growth under setting [7] was 0.988; the normalized growth under setting [8] was 0.944; the normalized growth (S. cerevisiae deletion strains, locus YDL134C, strain PPH21, active compounds read low) was 0.922 (active); the normalized growth under setting [2] was 0.902; the normalized growth under setting [9] is 0.933. Moreover, the normalized growth is 0.953 under setting [10]; 0.196 (active) under setting [11]; 1.05 under setting [12]; 0.987 under setting [13]; 0.92 under setting [4]; 0.236 (active) under setting [14]. Besides, the normalized growth was 0.979 under setting [15]; 0.537 (active) under setting [16]; 0.21 (active) under setting [17]; 0.934 under setting [18]; 0.953 under setting [19]; 0.932 under setting [5]. The normalized growth by setting is: under setting [20], 0.961; under setting [21], 1; under setting [22], 0.816 (active); under setting [23], 0.928 (active); under setting [24], 0.852 (active); (S. cerevisiae deletion strains, locus YOL006C, strain TOP1, active compounds read low) 0.63 (active). In addition, the normalized growth reads like this: under setting [25], 0.973; under setting [6], 0.82 (active); under setting [26], 0.368 (active); under setting [27], 0.888 (active).
In the case of `CC(=O)NCCc1ccc(O)c(-c2c(O)c(O)c3c(c2O)C(=O)c2c(cc(O)c(C(=O)O)c2C(=O)O)C3=O)c1`, the normalized growth reads like this: under setting [11], 1; (S. cerevisiae deletion strains, locus YHR079C, strain IRE1, active compounds read low) 1.01; (S. cerevisiae deletion strains, locus YJL095W, strain BCK1, active compounds read low) 0.992; (S. cerevisiae deletion strains, locus YJR066W, strain TOR1, active compounds read low) 0.931; (S. cerevisiae deletion strains, locus YLR113W, strain HOG1, active compounds read low) 1.01; (S. cerevisiae deletion strains, locus YNL183C, strain NPR1, active compounds read low) 0.924. The normalized growth (S. cerevisiae deletion strains, locus YOR231W, strain MKK1, active compounds read low) is 1.03 and the normalized growth (S. cerevisiae deletion strains, locus YPL256C, strain CLN2, active compounds read low) was 1.04.
